# In PubChem BioAssay AID588489 (Sanford-Burnham Center for Chemical Genomics, 2011):
# In all, about 360,000 compounds went through this assay and about 1,300 (0.36%) were called active. No stated cut-off is given here; in the data, active means inhibition above about 35% (passing the limit was not always enough); inactive means the rest. The entries come from a sample that favours actives as a whole.
# Target: Polyadenylate-binding protein 1 (Homo sapiens) (UniProt P11940)
# Assay: PAM2 peptide displacement from PABP1 MLLE – biochemical, fluorescence polarization, FITC-PAM2, GST-MLLE, primary screen (AID 588489);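 further: plate controls were DMSO wells with GST-MLLE for no effect and wells lacking GST-MLLE protein for full effect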
# Conditions: at 20 µM, stronger effect = higher value
# Sequence of Polyadenylate-binding protein 1 (Homo sapiens) (P11940 whole entry, looked up): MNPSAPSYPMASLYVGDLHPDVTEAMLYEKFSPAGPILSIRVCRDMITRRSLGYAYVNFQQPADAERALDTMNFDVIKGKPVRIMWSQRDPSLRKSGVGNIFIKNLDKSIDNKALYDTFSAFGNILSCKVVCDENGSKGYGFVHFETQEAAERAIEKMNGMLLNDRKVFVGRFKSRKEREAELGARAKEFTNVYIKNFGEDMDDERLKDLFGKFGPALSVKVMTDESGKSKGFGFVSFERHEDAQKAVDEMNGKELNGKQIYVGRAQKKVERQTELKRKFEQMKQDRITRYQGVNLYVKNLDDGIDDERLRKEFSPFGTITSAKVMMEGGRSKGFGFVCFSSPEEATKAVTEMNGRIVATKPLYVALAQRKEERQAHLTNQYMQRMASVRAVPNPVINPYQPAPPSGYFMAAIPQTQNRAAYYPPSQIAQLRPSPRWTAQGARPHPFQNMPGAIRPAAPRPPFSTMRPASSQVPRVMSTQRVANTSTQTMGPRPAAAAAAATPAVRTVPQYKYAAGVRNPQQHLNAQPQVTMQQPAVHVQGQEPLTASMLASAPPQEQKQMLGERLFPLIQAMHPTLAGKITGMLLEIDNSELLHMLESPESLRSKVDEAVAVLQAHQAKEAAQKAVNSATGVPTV
row,Structure (SMILES),inhibition
1,CCOC(=O)CN1C(=O)C(O)(CC(=O)c2ccccn2)c2ccccc21 (stereo not drawn),11.1% (inactive)
2,CCc1ccc2c(c1)NC(=O)C2(C)Cc1ccc(OC(F)(F)F)cc1 (stereo not drawn),8.45% (inactive)
3,Cc1cc(C)c2c(-n3cccc3)c(C(=O)NNS(=O)(=O)c3ccc(F)cc3)sc2n1,-3.3% (inactive)
4,Cc1ccccc1NC(=O)CSC1=NCCN1,16% (inactive)
5,Cn1nnc(NC(=S)NC(=O)c2ccccc2)n1,26.2% (inactive)
6,NC(=S)c1ccc(C(N)=S)o1,37.7% (active)
7,O=C1[C@@H](c2ccccc2)[C@@H](c2ccccc2)N1c1cccnc1,-0.26% (inactive)
8,CCc1c(Nc2ccccc2C)nc(N)[nH]c1=O,-2.64% (inactive)
9,Cc1cccc(NC(=O)CSc2nc3c(c(=O)[nH]2)CCCC3)c1C,-11.1% (inactive)
10,CC(=O)NC(CC(=O)Nc1cccc(S(=O)(=O)N2CCCC2)c1)c1ccccc1 (stereo not drawn),-16.4% (inactive)
11,O=C(CCC(=O)OCc1cccc(C(=O)Oc2ccccc2)c1)Nc1cccc2ccccc12,9.55% (inactive)
12,Cc1nnc(SCC(=O)N2CCOCC2)[nH]c1=O,11.7% (inactive)
13,Cc1cc2nc(C)n(CCCNC(=O)Nc3ccccc3)c2cc1C,4.6% (inactive)
14,O=C(Cn1cnc2c(OCc3ccccc3)ncnc21)NCc1nc2ccccc2[nH]1,6.52% (inactive)
15,Cc1ccccc1NC(=O)CCOc1ccccc1,4.98% (inactive)
16,CC12CCC(C(=O)N3CCN(c4ncccn4)CC3)(c3nc4ccccc4nc31)C2(C)C (stereo not drawn),14.9% (inactive)
17,CC[N+]1(CC)CC2=Cc3ccccc3CC2C1 (stereo not drawn),-5.91% (inactive)
18,O=C(N/N=C\c1cc(Br)c(Br)o1)C1COc2ccccc2O1 (stereo not drawn),-16.5% (inactive)
19,O=C(CN1C(=O)c2ccc([N+](=O)[O-])cc2C1=O)Nc1nnc(C2CC2)s1,-18.6% (inactive)
20,Cc1cc(=O)n(C)c(=O)n1CCCNc1ccccc1,-0.23% (inactive)
21,CCCCCC1CCC(c2nnc(SCC(C)=O)o2)CC1 (stereo not drawn),-9.06% (inactive)

row,Structure (SMILES),inhibition
1,CCOc1cc(C(=S)N2CCOCC2)ccc1O,20.9% (inactive)
2,C[C@@H]1NS(=O)(=O)c2cc(Cl)ccc2O[C@@H]1c1ccccc1,-9.19% (inactive)
3,COCCNC(=O)CSc1nc(N)c(NC(=O)c2ccco2)c(=O)[nH]1,-1% (inactive)
4,Cc1cccc(NC(=O)NC(=S)NC(=O)c2ccccc2)c1,41.9% (active)
5,O=C(C(Cl)Cl)N1CCN(c2ccccn2)CC1,-10.9% (inactive)
6,COc1ccccc1C(=O)NC(=S)Nc1ccccc1N1CCCCC1,14.7% (inactive)
7,COc1ccccc1CNC(=O)CCCn1c(=O)c2ccccc2n(CC(=O)NC2CCCC2)c1=O,12% (inactive)
8,C=CC1=C(C(=O)O)N2C(=O)[C@@H](NC(=O)/C(=N/OCC(=O)O)c3csc(N)n3)[C@H]2SC1,30.8% (inactive)
9,CCCCC(=O)NC(c1ccc(OC)c(OC)c1)c1ccc2cccnc2c1O (stereo not drawn),5.41% (inactive)
10,O=S(=O)(c1ccc(F)cc1)N1CC=C(c2ccccc2)CC1,-8.32% (inactive)
11,CC(C)CNC(=O)C1(C)CCCN1C(=O)CSc1ccccc1 (stereo not drawn),10.8% (inactive)
12,O=C(CSc1ccccc1)Nc1cc(Cl)ccc1Oc1ccccc1,6.51% (inactive)
13,FC(F)(F)C1CCCN(c2nsc3ccccc23)C1 (stereo not drawn),33.5% (inactive)
14,CCOC(=O)CSc1nc(C)c(Oc2ccc(Cl)cc2Cl)c(=O)[nH]1,-8.63% (inactive)
15,Nc1cccc2c1C(=O)N(Cc1nnc(-c3ccccc3Br)o1)C2=O,41.2% (active)
16,CCc1ccc2c(c1)C1(NN=C(c3ccccc3)S1)C(=O)N2 (stereo not drawn),45.2% (active)
17,Oc1ccc2ccccc2c1N=Nc1nccs1,55.3% (active)
18,Cc1ccc(CNC(=O)C2CCN(S(=O)(=O)c3ccc4nc5c(c(C(=O)O)c4c3)CC(C)CC5)CC2)cc1 (stereo not drawn),-3.02% (inactive)
19,COc1ccc(C(C#N)Nc2ccc(C)cc2)cc1 (stereo not drawn),-0.36% (inactive)
20,CC(=O)Nc1cc(-c2ccccc2N(C)C)cn2c(-c3ccc(F)c(Cl)c3)cnc12,48.4% (active)
21,COc1cc(/C=C/C(=O)OCC(=O)NCCCc2ccccc2)ccc1O,7.53% (inactive)

row,Structure (SMILES),inhibition
1,Cc1ccc(C2SCC(=O)N2c2ccccc2)cc1 (stereo not drawn),48.1% (active)
2,CCN1C(=O)[C@H]2[C@@H](c3ccc(C)cc3)N3C(=O)N(c4cccc(Br)c4)C(=O)[C@@]3(CC)[C@H]2C1=O,11.2% (inactive)
3,CCCCOC(=O)CNc1nnc(SCC(=O)OCC)[nH]c1=O,38.4% (active)
4,Cc1nc(N2CCCC2C(=O)O)c2oc3ccccc3c2n1 (stereo not drawn),2.41% (inactive)
5,Cc1cccc(OCCNC(=S)NC(=O)c2cccnc2)c1,22% (inactive)
6,COCCOC(=O)c1sc(=S)n(CCOC)c1N,49.3% (active)
7,COc1ccc(S(=O)(=O)N2CCSCC2)cc1,2.01% (inactive)
8,Cc1[nH]c(N)nc(=S)c1CCCNc1ccccc1,40.1% (active)
9,Fc1ccccc1CNC(=S)Nc1ccc(Cl)cc1,-18.2% (inactive)
10,CCc1nc2cccnc2n1-c1ccc(C(=O)O)cc1,58.3% (active)
11,Cc1ccccc1NC(=O)N1CCCC1C(=O)NCc1ccccc1 (stereo not drawn),-5.08% (inactive)
12,COc1ccc(Br)cc1C(=O)Nc1cccc(C)c1C,21.9% (inactive)
13,Cc1ccc(C2CCN(C(=S)Nc3cccc(Cl)c3)C2)cc1 (stereo not drawn),-122% (inactive)
14,CC(C)(C)[C@H]1C=C(C(=O)NCc2ccccc2)O[C@@H](OCc2ccc(CO)cc2)C1,-0.14% (inactive)
15,COc1ccc(C(C)(C)C)cc1NC(=O)CN(C)C1=NS(=O)(=O)c2ccccc21,-40.4% (inactive)
16,COc1ccc(C)cc1NC(=S)N1CCOCC1,-27.2% (inactive)
17,COc1ccc(Br)cc1C(=O)NC(=S)Nc1cc(-c2nc3ccccc3[nH]2)ccc1C,43.3% (active)
18,CCOc1cc(C(=S)N2CCOCC2)ccc1OS(=O)(=O)c1ccc(Br)cc1,8.34% (inactive)
19,Nc1nc(C23CC4CC(CC(C4)C2)C3)cs1,-0.54% (inactive)
20,COc1ccc(NS(=O)(=O)c2ccc(F)cc2F)cn1,-1.17% (inactive)
21,COc1ccc2c(c1)C(NS(=O)(=O)OCC(Cl)(Cl)Cl)CCC2 (stereo not drawn),-0.88% (inactive)
